{
  "source": "PubChem BioAssay",
  "note": "A number with no mark means an inactive call. Active and inactive are the calls of the source. Unless noted, no stated cut-off is given here; in the data, active means inhibition above about 25%; inactive means the rest.",
  "data": [
    {"target": "Nuclear receptor coactivator 1 (Homo sapiens) (UniProt Q15788)", "sequence (Q15788 whole entry, looked up, the tested form may be a part)": "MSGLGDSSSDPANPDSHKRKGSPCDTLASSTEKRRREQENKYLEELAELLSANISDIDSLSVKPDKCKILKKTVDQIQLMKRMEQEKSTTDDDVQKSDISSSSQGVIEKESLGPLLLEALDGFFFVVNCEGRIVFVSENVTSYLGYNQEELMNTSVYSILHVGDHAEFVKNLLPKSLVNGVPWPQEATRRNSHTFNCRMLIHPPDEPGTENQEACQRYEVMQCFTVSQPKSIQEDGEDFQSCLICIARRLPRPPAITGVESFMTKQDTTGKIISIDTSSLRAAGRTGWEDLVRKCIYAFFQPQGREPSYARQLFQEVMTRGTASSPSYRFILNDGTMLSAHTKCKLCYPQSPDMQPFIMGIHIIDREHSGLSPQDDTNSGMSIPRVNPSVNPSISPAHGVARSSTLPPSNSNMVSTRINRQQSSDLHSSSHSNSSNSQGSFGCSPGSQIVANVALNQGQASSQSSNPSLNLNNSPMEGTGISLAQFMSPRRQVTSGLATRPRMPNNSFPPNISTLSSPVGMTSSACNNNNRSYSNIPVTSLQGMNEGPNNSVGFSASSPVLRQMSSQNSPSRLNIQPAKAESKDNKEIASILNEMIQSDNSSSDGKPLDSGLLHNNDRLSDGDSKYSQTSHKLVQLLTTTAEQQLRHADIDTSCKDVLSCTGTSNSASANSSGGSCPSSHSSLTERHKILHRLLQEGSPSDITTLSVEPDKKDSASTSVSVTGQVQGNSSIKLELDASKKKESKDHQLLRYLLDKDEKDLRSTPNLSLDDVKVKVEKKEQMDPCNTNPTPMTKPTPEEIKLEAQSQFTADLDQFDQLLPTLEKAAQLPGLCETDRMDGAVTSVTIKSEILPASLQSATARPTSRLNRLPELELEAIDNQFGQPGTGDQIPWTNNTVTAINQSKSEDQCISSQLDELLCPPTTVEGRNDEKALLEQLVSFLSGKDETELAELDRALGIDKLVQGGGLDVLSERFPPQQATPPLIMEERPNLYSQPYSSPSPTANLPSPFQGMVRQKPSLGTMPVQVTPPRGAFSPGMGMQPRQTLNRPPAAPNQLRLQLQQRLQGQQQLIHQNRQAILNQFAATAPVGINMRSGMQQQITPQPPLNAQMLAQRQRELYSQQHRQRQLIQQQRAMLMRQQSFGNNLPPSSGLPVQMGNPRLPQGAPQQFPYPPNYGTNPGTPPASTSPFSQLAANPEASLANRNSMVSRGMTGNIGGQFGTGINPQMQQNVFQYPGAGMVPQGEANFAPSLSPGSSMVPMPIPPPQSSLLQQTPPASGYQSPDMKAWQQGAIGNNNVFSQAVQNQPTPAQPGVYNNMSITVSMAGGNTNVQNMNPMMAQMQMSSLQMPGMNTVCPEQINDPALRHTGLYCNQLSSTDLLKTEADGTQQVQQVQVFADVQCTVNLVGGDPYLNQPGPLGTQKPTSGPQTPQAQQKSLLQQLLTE", "test": "SRC1 coactivator transcriptional activity inhibitors, confirmation, cell-based, luminescence, quadruplicate (AID 588820;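 active means mean inhibition above 46.68%, the untreated control wells mean plus 3 SD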;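 further: 0% = DMSO wells and 100% = gossypol 36 µM treated wells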)", "details": "HEK293 GAL4-SRC1 luciferase reporter, at 3.6 µM, active compounds read high", "units": {"inhibition": "%"}, "values": [
      {"smiles": "O=S(=O)(Nc1ccc2c(c1)OCCO2)c1cccc2nsnc12", "inhibition": 7.42},
      {"smiles": "Cc1cc(Nc2cccc(Cl)c2)nc(NCc2ccccc2)n1", "inhibition": -6.91},
      {"smiles": "CCOC(=O)C1CCN(C(=O)c2ccc(OCC(=O)Nc3cccc(C(F)(F)F)c3)c(OC)c2)CC1", "inhibition": 4.29},
      {"smiles": "CC(C)(C)c1cc(/C=N/O)cc(C(C)(C)C)c1O", "inhibition": 33.6},
      {"smiles": "CCn1ccnc1CN(C)Cc1cn[nH]c1-c1ccc(F)cc1F", "inhibition": 30.6},
      {"smiles": "O=C(Nc1ccc2c(c1)OCCO2)C(c1cc2ccccc2o1)N1CCN(c2ccc(F)cc2)CC1", "note": "(stereo unspecified)", "inhibition": 3.86},
      {"smiles": "Cc1cc(NC(=O)Cc2ccccc2)c2ccccc2n1", "inhibition": 11.1},
      {"smiles": "CN(C)S(=O)(=O)N1CCC(Oc2cccc(C(=O)NC3CCCCC3)c2)CC1", "inhibition": -42},
      {"smiles": "Cc1ccc(-c2nnc(SCC(=O)Nc3ccccc3F)o2)cc1", "inhibition": -8.02},
      {"smiles": "O=C(Nc1ccc(OCc2ccccc2Cl)cc1)c1cccnc1", "inhibition": -2.33},
      {"smiles": "Cc1ccc(-c2cc(C(=O)NCCCN3CCOCC3)no2)cc1", "inhibition": 8.12},
      {"smiles": "O=C1CCC2S/C(=C/Nc3ccc(C(F)(F)F)cc3)C(=O)N12", "note": "(stereo unspecified)", "inhibition": 15.1},
      {"smiles": "C=CCNc1ncnc2ccc(Br)cc12", "inhibition": 30.3},
      {"smiles": "Cc1ccc(OCC(=O)NC(=S)Nc2ccccn2)c(Br)c1", "inhibition": -49},
      {"smiles": "CC(=O)Nc1ccc(OCC(=O)Nc2ccc(Cl)c(S(=O)(=O)N3CCOCC3)c2)cc1", "inhibition": -7.7},
      {"smiles": "CNc1cncc(-c2ccc(NS(C)(=O)=O)cc2)n1", "inhibition": 20.8},
      {"smiles": "CC1CCN(c2ccc(-c3cccc(NC(=O)C(F)(F)F)c3)nn2)CC1", "inhibition": -55.7},
      {"smiles": "OC[C@@H]1CN(Cc2ccncc2)C[C@H](n2cnc3c(N4CCN(c5ccccc5)CC4)ncnc32)O1", "inhibition": 2.2},
      {"smiles": "COc1ccccc1NS(=O)(=O)c1cccc(NC(=O)c2cncc(Br)c2)c1", "inhibition": 20},
      {"smiles": "Cc1noc(/C=C/c2ccco2)c1S(=O)(=O)N1CCC(C(=O)Nc2ccc(Cl)cn2)CC1", "inhibition": 16.8}
    ]},
    {"system": "not listed separately", "test": "VP16 transactivation inhibitors, counter-screen for SRC1 inhibitor project, cell-based, luminescence, high throughput (AID 588824)", "details": "cell-based VP16 transactivation luciferase luminescence; at 3.6 µM; active compounds read high", "values": [
      {"smiles": "O=S(=O)(Nc1ccc2c(c1)OCCO2)c1cccc2nsnc12", "inhibition": "-8.28%"},
      {"smiles": "Cc1cc(Nc2cccc(Cl)c2)nc(NCc2ccccc2)n1", "inhibition": "12.4%"},
      {"smiles": "CCOC(=O)C1CCN(C(=O)c2ccc(OCC(=O)Nc3cccc(C(F)(F)F)c3)c(OC)c2)CC1", "inhibition": "35.4% (active)"},
      {"smiles": "CC(C)(C)c1cc(/C=N/O)cc(C(C)(C)C)c1O", "inhibition": "26.5% (active)"},
      {"smiles": "CCn1ccnc1CN(C)Cc1cn[nH]c1-c1ccc(F)cc1F", "inhibition": "15.7%"},
      {"smiles": "O=C(Nc1ccc2c(c1)OCCO2)C(c1cc2ccccc2o1)N1CCN(c2ccc(F)cc2)CC1", "note": "(stereo unspecified)", "inhibition": "-2.84%"},
      {"smiles": "CCN(CC)CC(C)(C)C(=O)/C=C/c1ccc(/C=C/C(=O)C(C)(C)CN(CC)CC)cc1", "inhibition": "84.5% (active)"},
      {"smiles": "Cc1cc(NC(=O)Cc2ccccc2)c2ccccc2n1", "inhibition": "36.5% (active)"},
      {"smiles": "CN(C)S(=O)(=O)N1CCC(Oc2cccc(C(=O)NC3CCCCC3)c2)CC1", "inhibition": "22%"},
      {"smiles": "Cc1ccc(-c2nnc(SCC(=O)Nc3ccccc3F)o2)cc1", "inhibition": "26.2% (active)"},
      {"smiles": "O=C(Nc1ccc(OCc2ccccc2Cl)cc1)c1cccnc1", "inhibition": "-5.23%"},
      {"smiles": "Cc1ccc(-c2cc(C(=O)NCCCN3CCOCC3)no2)cc1", "inhibition": "-4.18%"},
      {"smiles": "O=C1CCC2S/C(=C/Nc3ccc(C(F)(F)F)cc3)C(=O)N12", "note": "(stereo unspecified)", "inhibition": "6.56%"},
      {"smiles": "C=CCNc1ncnc2ccc(Br)cc12", "inhibition": "21%"},
      {"smiles": "Cc1ccc(OCC(=O)NC(=S)Nc2ccccn2)c(Br)c1", "inhibition": "-39.2%"},
      {"smiles": "CC(=O)Nc1ccc(OCC(=O)Nc2ccc(Cl)c(S(=O)(=O)N3CCOCC3)c2)cc1", "inhibition": "27.7% (active)"},
      {"smiles": "CNc1cncc(-c2ccc(NS(C)(=O)=O)cc2)n1", "inhibition": "31% (active)"},
      {"smiles": "CC1CCN(c2ccc(-c3cccc(NC(=O)C(F)(F)F)c3)nn2)CC1", "inhibition": "-29.6%"},
      {"smiles": "OC[C@@H]1CN(Cc2ccncc2)C[C@H](n2cnc3c(N4CCN(c5ccccc5)CC4)ncnc32)O1", "inhibition": "37.8% (active)"},
      {"smiles": "COc1ccccc1NS(=O)(=O)c1cccc(NC(=O)c2cncc(Br)c2)c1", "inhibition": "25.1%"},
      {"smiles": "Cc1noc(/C=C/c2ccco2)c1S(=O)(=O)N1CCC(C(=O)Nc2ccc(Cl)cn2)CC1", "inhibition": "24.4%"}
    ]}
  ]
}
